hcDAF-12 act – activators of H. contortus DAF-12 nuclear receptor | activation, % at 6.8 µM | 370,000 compounds, 1.4% hits | HEK293 hcDAF-12 lit1-tk-luc reporter, luminescence; 0% DMSO, 100% Δ7-dafachronic acid;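 active = activation above the mean of all tested compounds plus 3 SD, cut at about 5.5% in these data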;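 note: 100% = response to 3 µM Δ7-dafachronic acid high control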
NR1D1 modulator – Rev-erb alpha (human) modulation; P20393; Rev-erbα–FITC-DNA binding, fluorescence polarization, 90 min; activity, % at 10 µM; 370,000 compounds, 0.79% hits; AID 1259318;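 active = activity above about 14%, limit read from the data; passing the limit was not always enough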;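 note: 0% = DMSO wells with 35 nM protein and 100% = DMSO wells with 750 nM protein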
ssDAF-12 act – S. stercoralis DAF-12 activation, primary screen; HEK293 ssDAF-12/GRIP1 lit1-tk-luc reporter, luminescence; % of 3 µM dafachronic acid response; activation, % at 6.8 µM; 370,000 compounds, 1% hits; AID 652126;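 active = activation above the mean over all tested compounds plus 3 SD, cut at about 0.9% in these data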;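 note: 0% = DMSO-only wells and 100% = 3 µM delta7-dafachronic acid wells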
DAX1 inh-1 – blocks DAX1 repression of SF-1 activated StAR promoter | HEK293T StAR-luciferase reporter, SF-1/DAX-1 repression relief | inhibition, % at 6.8 µM | 370,000 compounds, 1.1% hits | AID 652010;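 active = inhibition above the mean over all tested compounds plus 3 SD, cut at about 3.6% in these data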;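 note: 0% = DAX-1 cells with DMSO and 100% = cells lacking DAX-1 with DMSO; higher inhibition means more luminescence from relief of DAX-1 repression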
DAX1 inh-2 – inhibitors of human orphan nuclear receptor DAX1 (NR0B1) | HEK293 Gal4-DAX1 luciferase reporter, luminescence | 340,000 compounds, 0.99% hits | AID 504766 | P51843 | inhibition, % at 6.75 µM;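 active = inhibition above the mean over all tested compounds plus 3 SD, cut at about 4.2% in these data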;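 note: 0% = DAX1-transfected cells with DMSO and 100% = empty-vector control cells with DMSO; inhibition shows as a rise in luminescence from relieved DAX1 repression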
Target sequence (P51843 207-470 limits assumed): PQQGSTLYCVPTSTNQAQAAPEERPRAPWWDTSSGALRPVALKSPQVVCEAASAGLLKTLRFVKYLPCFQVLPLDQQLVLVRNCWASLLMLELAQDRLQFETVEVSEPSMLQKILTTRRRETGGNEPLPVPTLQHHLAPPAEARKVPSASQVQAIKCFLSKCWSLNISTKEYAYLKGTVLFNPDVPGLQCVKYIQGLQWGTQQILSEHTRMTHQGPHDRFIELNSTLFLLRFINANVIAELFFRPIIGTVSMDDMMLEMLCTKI
hgDAF12 agonist – activates the H. glycines DAF-12 receptor ligand-binding domain; HEK293 GAL4-hgDAF12 UAS-luciferase reporter, agonist luminescence; normalized to butyrate control; activation, % at 6.8 µM; 370,000 compounds, 1.8% hits;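 active = activation above a cutoff set at the mean of all screened compounds plus 3 SD, cut at about 10% in these data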;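 note: 0% = DMSO wells and 100% = sodium butyrate wells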
Starred values were filed as active, the others as inactive. In the library only some 4.8% were active in any assay of this set; here they are far more common.

`Oc1ccc(O)c(Cc2nc3ccccc3s2)c1` gave hcDAF-12 act 1, NR1D1 modulator 2, ssDAF-12 act -1, DAX1 inh-1 -2, DAX1 inh-2 -1 and hgDAF12 agonist -2.
O=C(O)/C=C/C(=O)Nc1ccc(-c2ccccc2)cc1 was read as hcDAF-12 act 0, NR1D1 modulator 10, ssDAF-12 act -1, DAX1 inh-1 1, DAX1 inh-2 -3 and hgDAF12 agonist 11*.
`Cc1cc(OC(C)C(=O)NCC2CCC(C(=O)O)CC2)c2c(C)c(Cc3ccccc3)c(=O)oc2c1` (stereo not given) gave hcDAF-12 act -1, NR1D1 modulator -4, ssDAF-12 act -1, DAX1 inh-1 1, DAX1 inh-2 6.6* and hgDAF12 agonist -3.
`CCOc1cc(N2CCOCC2)c(OCC)cc1NC(=O)c1ccc2ccccc2n1` gave hcDAF-12 act 3, NR1D1 modulator -3, ssDAF-12 act 0.9*, DAX1 inh-1 2, DAX1 inh-2 0 and hgDAF12 agonist 6.
O=C(Nc1ccc(F)cc1)OCc1cn(Cc2ccccc2Cl)nn1 was read as hcDAF-12 act -1, NR1D1 modulator -1, ssDAF-12 act 0, DAX1 inh-1 0 and hgDAF12 agonist -1.
For O=C(Nc1cccnc1)c1ccccc1Oc1ccccc1 the results were hcDAF-12 act 3, NR1D1 modulator 0, ssDAF-12 act 0, DAX1 inh-1 -1, DAX1 inh-2 -1 and hgDAF12 agonist 3.
COc1ccc(NC(=O)C2Cc3ccccc3CN2C(=O)c2ccccc2)cn1 (stereo not given) was read as hcDAF-12 act 1, NR1D1 modulator -1, ssDAF-12 act -2, DAX1 inh-1 0, DAX1 inh-2 -1 and hgDAF12 agonist 2.
For CC(C(=O)NC1CCCc2ccccc21)N1CCN(Cc2ccc3c(c2)OCO3)CC1 (stereo not given) the results were hcDAF-12 act 2, NR1D1 modulator 6, ssDAF-12 act 1.0*, DAX1 inh-1 0, DAX1 inh-2 -1 and hgDAF12 agonist 0.
Screening CCOC(=O)c1sc2nc3c(SCCC#N)cc(C(=O)c4cc(F)ccc4O)cn3c(=O)c2c1C returned hcDAF-12 act 4, NR1D1 modulator 3, ssDAF-12 act 1.5*, DAX1 inh-1 1, DAX1 inh-2 0 and hgDAF12 agonist 4.
For Fc1ccccc1N1CCN(C2CCN(Cc3c[nH]c4ccccc34)CC2)CC1 the results were hcDAF-12 act 3, NR1D1 modulator -1, ssDAF-12 act 1.3*, DAX1 inh-1 0, DAX1 inh-2 0 and hgDAF12 agonist 1.
N#Cc1c(NC(=O)c2cccnc2)sc2c1CCC2 was read as hcDAF-12 act 0, NR1D1 modulator 0, ssDAF-12 act -1, DAX1 inh-1 0, DAX1 inh-2 -1 and hgDAF12 agonist 6.
`O=C(Nc1ccc(Br)cc1)OCCN1CCCC12CCC(c1ccccc1)CC2` (stereo not given) gave hcDAF-12 act 0, NR1D1 modulator 4, ssDAF-12 act -2 and hgDAF12 agonist 3.
`O=C(Nc1ccccc1C(F)(F)F)c1cc(-c2ccccc2O)on1` gave hcDAF-12 act 0, NR1D1 modulator -1, ssDAF-12 act 0, DAX1 inh-1 2, DAX1 inh-2 2 and hgDAF12 agonist 12*.
COc1cc(OC)c2c(N)c(C#N)c(C(F)(F)C(F)(F)F)nc2c1 was read as hcDAF-12 act 0, NR1D1 modulator 3, ssDAF-12 act -1, DAX1 inh-1 -1, DAX1 inh-2 -1 and hgDAF12 agonist 3.
CCOC(=O)CSc1nc2cc(C)ccc2cc1C#N was read as hcDAF-12 act 2, NR1D1 modulator 3, ssDAF-12 act 0, DAX1 inh-1 3, DAX1 inh-2 2 and hgDAF12 agonist 11*.
Screening Cc1ccc(N(CC(=O)NCCc2ccccc2)C(=O)CCC(=O)Nc2cc(C)ccn2)cc1 returned hcDAF-12 act 1, NR1D1 modulator -6, ssDAF-12 act -1, DAX1 inh-1 0, DAX1 inh-2 5.4* and hgDAF12 agonist 0.
Cc1ccc(NC(=O)C2CCN(c3nnc(-n4cccc4)s3)CC2)c(C)c1 was read as hcDAF-12 act -1, NR1D1 modulator 0, ssDAF-12 act -1, DAX1 inh-1 0 and hgDAF12 agonist 0.
For COc1c(Cl)cc(-c2noc(C)c2C(=O)NCc2ccc3c(c2)OCO3)cc1Cl the results were hcDAF-12 act -1, NR1D1 modulator 2, ssDAF-12 act -1, DAX1 inh-1 -1, DAX1 inh-2 4.3* and hgDAF12 agonist 1.
Screening N#CCCn1nc(-c2ccccc2)c2ccccc2c1=O returned hcDAF-12 act -1, NR1D1 modulator -2, ssDAF-12 act -2, DAX1 inh-1 0, DAX1 inh-2 5.0* and hgDAF12 agonist -1.
Brc1ccc(/C=C/C=N/Nc2nc3ccccc3s2)cc1 was read as hcDAF-12 act 4, NR1D1 modulator -2, ssDAF-12 act 0, DAX1 inh-1 0, DAX1 inh-2 0 and hgDAF12 agonist 1.
CC(/C=N\NC(=O)CSc1nnc(-c2ccc(Br)cc2)n1-c1ccccc1)=C\c1ccco1 was read as hcDAF-12 act -1, NR1D1 modulator -3, ssDAF-12 act -1, DAX1 inh-1 -3 and hgDAF12 agonist 2.
For CCN(CC)C(=O)CC[C@@H]1CC[C@]2(CCCN(C(=O)c3cccnc3)C2)O1 the results were hcDAF-12 act 1, NR1D1 modulator -3, ssDAF-12 act -1, DAX1 inh-1 0 and hgDAF12 agonist -3.
For COC(=O)c1ccc(-c2ccc(F)cc2)nc1C the results were hcDAF-12 act 2, NR1D1 modulator 0, ssDAF-12 act 0, DAX1 inh-1 1, DAX1 inh-2 2 and hgDAF12 agonist 12*.
CCOc1ccc(-c2noc(COC)n2)cc1OC was read as hcDAF-12 act 0, NR1D1 modulator 1, ssDAF-12 act 4.0*, DAX1 inh-1 1, DAX1 inh-2 0 and hgDAF12 agonist 2.
`COc1ccc(C(=O)/C=C/c2cn(CC(O)CN3CCN(C)CC3)c3ccccc23)cc1OC` (stereo not given) gave hcDAF-12 act -1, NR1D1 modulator 7, ssDAF-12 act -1, DAX1 inh-1 -1, DAX1 inh-2 5.0* and hgDAF12 agonist -2.
Screening Cc1nc(-c2ccc(C(=O)N3CCOCC3)cc2)cs1 returned hcDAF-12 act -1, NR1D1 modulator 3, ssDAF-12 act -1, DAX1 inh-1 0, DAX1 inh-2 1 and hgDAF12 agonist -1.
Screening CCOc1ccc(NC(=O)C(c2ccccn2)N(C(=O)CCl)c2ccc(OC)cc2)cc1 (stereo not given) returned hcDAF-12 act 10*, NR1D1 modulator 6, ssDAF-12 act 2.4*, DAX1 inh-1 0, DAX1 inh-2 1 and hgDAF12 agonist 11*.
